Experimental data taken from the OligoGym collection.

target: PION; test: pooled miR-30 sensor sort-seq; sequence = guide strand; conditions: shRNA
Note: reference of the scale not given here.

Sequence | sensor-assay potency score (higher = more potent)
TTCTTTAGTAGACTGAACTAAA | -0.809
TAGTAGACTGAACTAAACTTGC | -0.883
TTTCTTCTTTTCTACACCCTGT | 0.0243
AACATACACACAAACTTCCTGT | 0.437
TTAGTAGACTGAACTAAACTTG | -0.14
TATAGTTCTGAAGCAGTCGCGT | -0.318
TAACATACACACAAACTTCCTG | 0.883
TTTTCTTCTTTTCTACACCCTG | -0.629
TTTTCTAAAACATCTGCGCCGC | -0.387

target: PIP5K1B; test: as above; conditions: shRNA

Sequence | sensor-assay potency score (higher = more potent)
TTGAGGACACAATCTCCTGTGA | -0.569
TTGGTCTATGAACAGAAACAGT | -1.55
TTGACATCTTGAAAACTCTTAA | -0.776
TTTGAATAGAGTGTAGGCCTGT | 0.71
TTGCAGGAAATCTAAGTCCTTA | -0.188
TTGCATACAATACAGTCCGTAA | -1.09
TTAAATTCATGTAATAGCCTGG | 0.247
TCTAACTTCTTCATTAACCTAT | 0.135
TAATCCATGATCTTGAAGCTTT | -0.406
TTGAACTGGAAGGTAACCCTTT | 0.268
TTCGCTTATACGTTGAGCCTTT | 0.43

target: PIP5KL1; test: as above; conditions: shRNA

Sequence | sensor-assay potency score (higher = more potent)
TAATCCAGCACGTTGAGCTCCC | -0.232
TTGAGCTCCCGGAGGAAGGTGG | -0.608
TATCCAGTTCCATCTGGCGGAG | -1.65
TTTGGGCTCTCGACTCTTCCGG | -0.891
TAGCGCAGTGTCTTCCACAGGT | 0.0204
TGTCTTCCACAGGTGCTCCAGC | -0.631
TTGATGTCATACCTCTCGGAGA | -1.04
TATCAGGAGGCTGTAATCCAGC | -1.11
TTGGGCTCTCGACTCTTCCGGG | -0.549
TTGCGGAGCCCGTAGACTGTGG | -1.6
TACCTCTCGGAGATGCGGCCGG | -0.502
TTTGATGTCATACCTCTCGGAG | -0.872

target: PITPNM3; test: as above; conditions: shRNA

Sequence | sensor-assay potency score (higher = more potent)
TAGACAGAGATGTCCTTCGTGG | -0.052
TTGCTGAGACGCTTGCTGCTGG | -0.433
TATGTGATGCGACCACTGCTGT | -0.671
TTACGAAGCCACTTCTCCCGGG | -0.085
TTTGCTGAGACGCTTGCTGCTG | -0.757
TTCTCCTTGATGCTCGTCCAGT | -0.95
TCTTCGTGGATCTCGATGCTTC | -0.715
TTCAGCAGCAATCACATCATTG | -1.64
